Screening results from PubChem.
HT1080 IDH1KD tx = qHTS for induction of synthetic lethality in tumor cells producing 2HG: qHTS for the HT-1080-IDH1KD cell line | HT-1080 IDH1 knockdown viability, ATP luminescence, 48 h | Potency, µM (titrated, usually from 46.1 µM), without a hit: top-dose activity, negative = toxicity, most hits filed as cytotoxic | 2% of 360,000 active | AID 686971, 2013;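 also: potency is read from the fitted curve at half-maximal effect; 0% = DMSO wells and -100% = cell-free medium wells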
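Luminescent ATP read-out (CellTiter-Glo, 10 min at room temperature) after 48 h compound exposure at 37 °C gave viability of IDH1-knockdown HT-1080 cells. Activity was normalised to DMSO and cell-free wells, then fitted as concentration-response curves.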
TDP1 cell noCPT = qHTS for Inhibitors of human tyrosyl-DNA phosphodiesterase 1 (TDP1): qHTS in cells in absence of CPT; DT40 Tdp1-/- hTDP1 cells, no CPT, ATP luminescence, 48 h; Potency, µM (highest dose often 46.2 µM), for inactives: at the top dose activity change, negative = growth inhibition, actives largely listed as inhibitors; 15% of 420,000 active; also: potency is read from the fitted curve at half-maximal effect; nearly all actives have a fitted effect of over 55% in size
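Luminescent ATP content (CellTiter-Glo) served as the growth readout. Knockout chicken DT40 cells expressing human TDP1 were exposed to compounds without camptothecin for a minimum 48 hr at 37 °C.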
HT1080-NT tox = qHTS for induction of synthetic lethality in tumor cells producing 2HG: qHTS for the HT-1080-NT fibrosarcoma cell line | HT-1080-NT fibrosarcoma viability, CellTiter-Glo ATP luminescence, 48 h | Potency, µM (series often up to 46.1 µM), inactives show at the highest dose activity, negative = less viability, actives largely listed as cytotoxic | 1.6% of 360,000 active | AID 686970, 2013;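 also: NT is the 2HG producing partner of a matched IDH1 knockdown line; potency is read from the fitted curve at half-maximal effect; 0% = DMSO-treated cells and -100% = media-only wells without cells; nearly all actives have a fitted effect of over 55% in size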
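Read-out is CellTiter-Glo luminescence after 10 minutes at room temperature, following 48 hours' compound treatment of HT-1080-NT cells (750 cells/well, RPMI, 5% FBS, 37 degrees C).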
IL1B secr inh = qHTS for Inhibitors of Inflammasome Signaling: IL-1-beta AlphaLISA Primary Screen; THP-1 LPS/ATP IL-1B secretion, AlphaLISA, 16 h; stronger effect = lower value; activity change, % at 57.5 µM; 4.7% of 360,000 active; AID 743279, 2014; in the data active = activity change below about -50%; inconclusive = mostly about -30% to -49%
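Secreted IL-1B measured by AlphaLISA bead assay after 16 h compound exposure of THP-1 cells; compounds (final up to 57.5 uM) added 1 h before LPS (250 ng/mL) and ATP (1.25 mM) stimulation; lower signal means less secretion.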
DT40 TDP1 CPT = qHTS for Inhibitors of human tyrosyl-DNA phosphodiesterase 1 (TDP1): qHTS in cells in presence of CPT; 12% of 420,000 active; Potency, µM (series often up to 46.2 µM), for the others: top-dose activity change, negative = growth inhibition, actives largely listed as inhibitors; chicken DT40 Tdp1-/-;hTDP1 cells + 20 nM CPT, ATP luminescence, 48 h; also: potency is read from the fitted curve at half-maximal effect; nearly all actives have a fitted effect of over 55% in size
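Chicken DT40 Tdp1-/- cells stably complemented with human TDP1 were seeded at 400 cells/well in medium containing 20 nM camptothecin, exposed to pin-transferred compounds, and grown at 37 °C for at least 48 hr. Viability was read as ATP luminescence.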
Numbers without * were called inactive. Shown are actives, neighbours in structure and some others; about 19% of the full set was active somewhere. Unless noted, calls follow the shape of the dose curve; as a rule, active = well fitted curve in the direction sought with a large enough effect; inconclusive = small, poorly fitted or top-dose-only effect, or another doubt; inactive = no such curve, though single readings can be large; an effect the other way counts as inactive or inconclusive. Unless noted, % is scaled to controls: 0 for no effect and ±100 for the full control effect.

How did Cc1nc2sccn2c(=O)c1S(=O)(=O)NC(C)c1ccccc1 (centres undefined) do in these assays?
HT1080 IDH1KD tx: -1%; TDP1 cell noCPT: inconclusive; HT1080-NT tox: 0%; IL1B secr inh: -13; DT40 TDP1 CPT: 2%

Results for C/C(=N/NC(=O)CNC(=O)c1ccc2c(c1)OCO2)c1ccc2c(c1)CCCC2 ?
HT1080 IDH1KD tx: inconclusive; TDP1 cell noCPT: -19%; HT1080-NT tox: -5%; IL1B secr inh: -50*; DT40 TDP1 CPT: 8%

How did CC[C@]1(C(=O)OC)[C@H]2C(=O)N(C)C(=O)[C@H]2[C@H]2CN=C(SCc3ccc(Cl)cc3)N21 do in these assays?
HT1080 IDH1KD tx: 4%; TDP1 cell noCPT: inconclusive; HT1080-NT tox: -2%; IL1B secr inh: 0; DT40 TDP1 CPT: inconclusive

How did COc1ccc(C)cc1NC(=O)Nc1ccc(C(=O)N2CCCC2)cc1 do in these assays?
HT1080 IDH1KD tx: inconclusive; TDP1 cell noCPT: inconclusive; HT1080-NT tox: inconclusive; IL1B secr inh: inconclusive; DT40 TDP1 CPT: 26µM*

How did COc1ccc(Cl)cc1NC(=S)N1CCCC1 do in these assays?
HT1080 IDH1KD tx: 8%; TDP1 cell noCPT: -10%; HT1080-NT tox: 16%; IL1B secr inh: 9; DT40 TDP1 CPT: 14%

Results for Cc1ccc(SCC(=O)NNC(=O)c2cncc(Br)c2)cc1 ?
HT1080 IDH1KD tx: 11%; TDP1 cell noCPT: -4%; HT1080-NT tox: -2%; IL1B secr inh: 19; DT40 TDP1 CPT: -7%

What do the screens show for `CSCCC(NC(=O)c1ccc(C)o1)C(=O)O` (centres undefined)?
HT1080 IDH1KD tx: 22%; TDP1 cell noCPT: 5%; HT1080-NT tox: 25%; IL1B secr inh: 16; DT40 TDP1 CPT: 4%

What do the screens show for `O=C(/C(=C/c1ccccc1Cl)c1ccccc1)N1CCOCC1`?
HT1080 IDH1KD tx: -5%; TDP1 cell noCPT: inconclusive; HT1080-NT tox: -1%; IL1B secr inh: 0; DT40 TDP1 CPT: -29%

How did COc1ccc(S(=O)(=O)N2CCOC23CCN(S(=O)(=O)c2ccc(F)cc2C)CC3)cc1 do in these assays?
HT1080 IDH1KD tx: -17%; TDP1 cell noCPT: 23µM*; HT1080-NT tox: -6%; IL1B secr inh: -3; DT40 TDP1 CPT: inconclusive

Results for Cc1ccc(S(=O)(=O)Cc2sc3ccccc3[n+]2C)cc1 ?
HT1080 IDH1KD tx: -1%; TDP1 cell noCPT: inconclusive; HT1080-NT tox: 10%; IL1B secr inh: 11; DT40 TDP1 CPT: -25%

What do the screens show for `CCOC(=O)c1ccc(NC(=O)c2nc[nH]c2C(=O)N[C@@H](CC(C)C)C(=O)OC(C)(C)C)cc1`?
HT1080 IDH1KD tx: -1%; TDP1 cell noCPT: inconclusive; HT1080-NT tox: -3%; IL1B secr inh: 5; DT40 TDP1 CPT: inconclusive

How did Cc1ccc(C(=O)NCC(=O)NCC(c2cccs2)N2CCOCC2)cc1C (centres undefined) do in these assays?
HT1080 IDH1KD tx: 5%; TDP1 cell noCPT: -1%; HT1080-NT tox: 11%; IL1B secr inh: 0; DT40 TDP1 CPT: 5%

What do the screens show for `CCCCN1C(=S)NC[C@@H]1Cc1ccccc1`?
HT1080 IDH1KD tx: 8%; TDP1 cell noCPT: inconclusive; HT1080-NT tox: 1%; IL1B secr inh: 4; DT40 TDP1 CPT: inconclusive

What do the screens show for `CN1CCN(CCCNC(=O)c2ccc(/C=C3\Sc4ccccc4N(Cc4ccc(F)cc4)C3=O)cc2)CC1`?
HT1080 IDH1KD tx: -28%; TDP1 cell noCPT: 16µM*; HT1080-NT tox: 0%; IL1B secr inh: -77*; DT40 TDP1 CPT: inconclusive

Results for COC(=O)N/N=C/c1ccc(-c2ccc(Cl)cc2Cl)o1 ?
HT1080 IDH1KD tx: -10%; TDP1 cell noCPT: -9%; HT1080-NT tox: -1%; IL1B secr inh: 2; DT40 TDP1 CPT: 3%

Results for Cc1cccc(OCCNC(=O)c2cccc(Oc3ccc(C(F)(F)F)cc3[N+](=O)[O-])c2)c1 ?
HT1080 IDH1KD tx: -8%; TDP1 cell noCPT: 29µM*; HT1080-NT tox: -4%; IL1B secr inh: 15; DT40 TDP1 CPT: 23µM*

Results for NC(=O)NNc1ncc(C(F)(F)F)cc1Cl ?
HT1080 IDH1KD tx: 10%; TDP1 cell noCPT: 7%; HT1080-NT tox: 6%; IL1B secr inh: -8; DT40 TDP1 CPT: 2%

What do the screens show for `CC1(C(=O)Nc2ccc(F)c(Cl)c2)Cc2c(-c3ccccc3)ccnc2O1` (centres undefined)?
HT1080 IDH1KD tx: inconclusive; TDP1 cell noCPT: inconclusive; HT1080-NT tox: inconclusive; IL1B secr inh: -11; DT40 TDP1 CPT: inconclusive

What do the screens show for `COc1ccccc1-c1cncnc1NCc1cnc(C)cn1`?
TDP1 cell noCPT: -27%; DT40 TDP1 CPT: inconclusive

Results for O=C1NC(Cc2ccccc2)c2nc3ccc(Cl)cc3c(=O)n2-c2cc3ccccc3cc21 (centres undefined) ?
HT1080 IDH1KD tx: inconclusive; TDP1 cell noCPT: 7.3µM*; HT1080-NT tox: -19%; IL1B secr inh: 16; DT40 TDP1 CPT: inconclusive

What do the screens show for `Cc1[nH]n(-c2ccccc2)c(=O)c1/C=N/N1C(=O)c2ccc3c4c(ccc(c24)C1=O)CC3`?
HT1080 IDH1KD tx: inconclusive; TDP1 cell noCPT: 18µM*; HT1080-NT tox: inconclusive; IL1B secr inh: -88*; DT40 TDP1 CPT: inconclusive

How did COc1ccc(S(=O)(=O)N2CCCCCC2)cc1NC(=O)c1ccccc1F do in these assays?
HT1080 IDH1KD tx: -2%; TDP1 cell noCPT: -80%; HT1080-NT tox: -5%; IL1B secr inh: 0; DT40 TDP1 CPT: 16µM*

Results for CCn1c2ccccc2c2cc(NC(=O)c3cccc([N+](=O)[O-])c3C)ccc21 ?
HT1080 IDH1KD tx: 13µM*; TDP1 cell noCPT: 15µM*; HT1080-NT tox: 23µM*; IL1B secr inh: -9; DT40 TDP1 CPT: inconclusive

What do the screens show for `COc1ccc2cc(C(=O)NCc3ccc4c(c3)CCN4C(=O)c3ccc(C)cc3)[nH]c2c1`?
TDP1 cell noCPT: inconclusive; DT40 TDP1 CPT: 13µM*

What do the screens show for `O=c1c2ccccc2nnn1CSc1ccccc1F`?
HT1080 IDH1KD tx: 14%; TDP1 cell noCPT: inconclusive; HT1080-NT tox: 8%; IL1B secr inh: 7; DT40 TDP1 CPT: inconclusive

Results for CN1CCN(CCCNC(=O)c2ccc(/C=C3\Oc4ccccc4N(Cc4ccccc4F)C3=O)cc2)CC1 ?
HT1080 IDH1KD tx: -28%; TDP1 cell noCPT: 21µM*; HT1080-NT tox: -9%; IL1B secr inh: 61; DT40 TDP1 CPT: inconclusive

What do the screens show for `Cc1cc2oc(C(=O)Nc3ccc(S(=O)(=O)Nc4onc(C)c4C)cc3)cc(=O)c2cc1C`?
TDP1 cell noCPT: -1%; DT40 TDP1 CPT: 11%

What do the screens show for `COc1ccc(-c2n[nH]c(=S)n2/N=C/C=C\c2ccccc2OC)cc1`?
HT1080 IDH1KD tx: -15%; TDP1 cell noCPT: 10µM*; HT1080-NT tox: -16%; IL1B secr inh: 32; DT40 TDP1 CPT: 23µM*
